# Assay outcomes as filed in PubChem.
# Rows were chosen to be rich in hits. Some 10% of all compounds tested hit in one or more screens of this group.
# GLS inh: qHTS for Inhibitors of Glutaminase (GLS) | GLS enzymatic activity, qHTS titration | Potency, µM (titrated, usually from 45.5 µM), for inactives: at the top dose activity change, negative = inhibition, hits mostly inhibitors | actives 0.21% (n = 410,000) | AID 624170, 2012; further: on the % scale 0 is the no-effect control and ±100 the full control effect
#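 hKGA; 45 mM KH2PO4 pH 8.2 + 0.02% Tween-20; cpd via pin tool; 1 mM Gln soln; GluOx/HRP/Amplex Red; RT 30 min; fluor. t0 & final.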
# L3MBTL1 inh: qHTS Assay for the Inhibitors of L3MBTL1. Lethal(3)malignant brain tumor-like protein 1 (Homo sapiens), Q9Y468. AlphaScreen L3MBTL1–H3K9me1 peptide binding. Potency, µM (top dose mostly 57.1 µM), inactives show at the top dose activity, negative = inhibition, hits mostly inhibitors. actives 0.66% (n = 230,000). AID 485360, 2010; further: on the % scale 0 is the no-effect control and ±100 the full control effect; nearly all actives have a fitted effect of over 60% in size
#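 First, the protein-peptide complex forms for 30 min at room temperature (L3MBTL1 50 nM, biotinylated H3K9me1 peptide 75 nM). Next, compounds are pin-transferred and incubated 30 min. Finally, AlphaScreen beads are added and read after 30 min.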
# JMJD2A Tudor inh: qHTS Assay for Inhibitors of JMJD2A-Tudor Domain | Lysine-specific demethylase 4A (Homo sapiens), O75164 | AlphaScreen JMJD2A-Tudor / H3K4me3 peptide binding | Potency, µM (titrated, usually from 114 µM), for the others: top-dose activity change, negative = inhibition, usual class: inhibitors | actives 4.4% (n = 390,000); further: on the % scale 0 is the no-effect control and ±100 the full control effect; nearly all actives have a fitted effect of over 50% in size
# BAZ2B block: qHTS Assay for Inhibitors of BAZ2B. AlphaScreen BAZ2B-H3K14Ac peptide displacement. Potency, µM (doses to about 114 µM), inactives show at the top dose activity change, negative = inhibition, most hits filed as inhibitors. actives 4.4% (n = 360,000). AID 504333, 2011; further: on the % scale 0 is the no-effect control and ±100 the full control effect; nearly all actives have a fitted effect of over 60% in size
#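 Multi-concentration screen (max 110 uM) measuring displacement of acetylated histone H3 peptide from BAZ2B by AlphaScreen, using 50 nM protein, 50 nM peptide and 10 ug/mL streptavidin donor plus Ni-chelate acceptor beads.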
# G9a block: qHTS Assay for Inhibitors of Histone Lysine Methyltransferase G9a; Histone-lysine N-methyltransferase EHMT2 (Homo sapiens), Q96KQ7; G9a H3K9 monomethylation, AlphaScreen, 2 h; Potency, µM (top dose mostly 102 µM), for the others: top-dose activity, negative = inhibition, most hits filed as inhibitors; actives 8.8% (n = 350,000); further: on the % scale 0 is the no-effect control and ±100 the full control effect; nearly all actives have a fitted effect of over 75% in size
# Target sequence (Q96KQ7 913-1193 limits assumed): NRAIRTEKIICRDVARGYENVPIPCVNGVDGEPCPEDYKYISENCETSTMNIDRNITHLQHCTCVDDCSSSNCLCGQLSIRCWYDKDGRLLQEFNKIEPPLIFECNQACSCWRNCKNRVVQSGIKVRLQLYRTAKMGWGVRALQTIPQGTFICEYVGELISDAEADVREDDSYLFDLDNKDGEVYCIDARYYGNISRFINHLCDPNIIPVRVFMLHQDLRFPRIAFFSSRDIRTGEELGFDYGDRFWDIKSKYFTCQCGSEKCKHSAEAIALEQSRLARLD
#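 Step 1: enzyme (final 20 nM) with compound, 15 min RT. Step 2: substrate peptide 500 nM and SAM 20 uM, 2 h RT. Step 3: anti-H3K9me1 antibody and AlphaScreen beads, 10 min, then plate read.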
# HP1b chromo inh: HTS for Inhibitors of HP1-beta Chromodomain Interactions with Methylated Histone Tails; actives 0.56% (n = 390,000); AID 540317, 2011; Chromobox protein homolog 1 (Homo sapiens), P83916; AlphaScreen HP1-beta / biotin-H3K9me3 peptide binding; Potency, µM (top dose mostly 114 µM), for the others: at the top dose activity change, negative = inhibition, usual class: inhibitors; further: nearly all actives have a fitted effect of over 70% in size
# Target sequence (P83916 whole entry, looked up): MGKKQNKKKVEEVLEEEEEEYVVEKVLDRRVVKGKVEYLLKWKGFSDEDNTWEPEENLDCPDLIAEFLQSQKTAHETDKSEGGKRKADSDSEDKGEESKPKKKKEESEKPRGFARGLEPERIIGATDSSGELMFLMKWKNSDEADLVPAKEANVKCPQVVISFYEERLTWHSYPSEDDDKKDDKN
#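 AlphaScreen: HP1-beta (50 nM) preformed 30 min with biotin-H3(1-18)K9me3 peptide (50 nM) in PBS pH 7.4, 0.01% Tween-20. Compound added for 30 min at RT, then streptavidin donor/nickel chelate acceptor beads (10 ug/mL) for 30 min.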
# * hit, by the source's call; ? = inconclusive; / = no result given; [ ] = dose if it differs, or a comment. The call rests on the fitted dose curve; in most records, active means well fitted curve in the direction sought with a large enough effect; inconclusive means small, poorly fitted or top-dose-only effect, or another doubt; inactive means no such curve, though single readings can be large; an effect the other way counts as inactive or inconclusive. Potency means the concentration at half of the fitted maximal effect.
SMILES,GLS inh,L3MBTL1 inh,JMJD2A Tudor inh,BAZ2B block,G9a block,HP1b chromo inh
O=C(Nc1nnc(-c2ccco2)s1)C1CCN(S(=O)(=O)c2ccc(Cl)cc2)CC1,-17%,0%,-17%,-36%,-28%,48%
O=C(O)c1cccc(NC(=S)N/N=C/c2ccccc2OCc2ccc(Br)cc2)c1,56%,-23%,50µM*,50µM*,?,?
CC1CCN(CC(O)CN2c3ccccc3Sc3ccccc32)CC1 (stereo not given),22%,/,?,?,?,-8%
Cc1ccc(C2C(C(=O)c3cc4ccccc4o3)=C(O)C(=O)N2CCN2CCOCC2)cc1 (stereo not given),11%,/,?,-29%,40µM*,4%[57 µM]
O=C1/C(=C/c2ccccn2)SC(=S)N1c1ccc(O)cc1,-6%,-17%,-30%,-28%,?,6%
CN1CCN(C(c2ccc(F)cc2)c2sc3nc(-c4ccco4)nn3c2O)CC1 (stereo not given),-5%,/,7%,-5%,-5%[59 µM],39%
CCOC(=O)C1/C(=N\O)CC(C)(O)C(C(=O)OCC)C1c1ccc(N(C)C)cc1 (stereo not given),32%,/,-36%,79µM*,18µM*,15%
CC(=O)c1cccc(NC(=O)CN2C(=O)c3cccnc3Sc3ccccc32)c1,-9%,/,-9%,-3%,-3%[59 µM],59%
CC(CC(=O)NCc1ccc(Cl)cc1Cl)CC1=NS(=O)(=O)c2ccccc2N1 (stereo not given),-14%,/,-11%,-5%,-4%[59 µM],25%
CCOc1ccc(C(=O)OCC(=O)Nc2cccnc2Cl)cc1OCC,3%,0%,-7%,/,/,28%
COc1cc([N+](=O)[O-])ccc1NC(=S)Nn1cnnc1,3%,/,-33%,?,10µM*,?
Cc1c(C)n(Cc2ccccc2)c2ccc(C(=O)NCCCN3CCOCC3)cc12,3%,/,50µM*,?,50µM*,-4%
CC(C)c1ccc(OCc2ccc(C(=O)O)o2)cc1,55%,/,-23%,79µM*,?,-7%
CCn1cc2nc(SCC(=O)Nc3cc(OC)cc(OC)c3)n(Cc3ccc(Cl)cc3)c(=O)c2n1,1%,/,-14%,-1%,-4%[59 µM],43%
O=C(CN1Cc2ccccc2C1=O)Nc1cc(F)ccc1F,-11%,/,-14%,0%,-10%[59 µM],35%
CC1=CC(C)C(C[N+]2(C)CCCCC2)C(C)C1 (stereo not given),1%,7%,-1%,?,25µM*,-4%
COc1cccc(-c2nn[nH]n2)c1O,4%,8%,?,56µM*,3.5µM*,27%
Cc1cccc(C)c1OCCn1nnc2ccccc21,2%,16%,17%[57.1 µM],10%,-3%,8%
COc1cc(OC)c(NC(=O)c2c(C)oc3nc(C)nc(N4CCOCC4)c23)cc1Cl,2%,/,-3%,8%[57.1 µM],-1%[59 µM],36%
C/C(=N\NC(=O)c1cc(-c2cccs2)nc2ccccc12)c1ccccn1,1%,28µM*,28µM*,5.6µM*,-9%,32%
O=C1Nc2ccccc2SC(c2ccccc2)C1O (stereo not given),-10%,/,56µM*,40µM*,10µM*,-30%
COc1cc(/C=C2\C(=N)N3N=C(S(C)(=O)=O)SC3=NC2=O)ccc1OC(=O)c1cccs1,19%,/,-4%,56µM*,-25%,31%
COc1cccc(CNC(=O)c2ccc3c(c2)N(Cc2ccc(F)cc2Cl)C(=O)c2ccccc2S3)c1,-3%,/,-19%,-2%,-4%[59 µM],23%
Brc1cccc(CSc2nnc(-c3ccncc3)o2)c1,-6%,/,4%,27%,45µM*,58%
CC1(C)Cc2c(C#N)c(N)sc(=S)c2CS1,6%,-12%,50µM*,-8%,25µM*,?
SMILES,GLS inh,L3MBTL1 inh,JMJD2A Tudor inh,BAZ2B block,G9a block,HP1b chromo inh
COc1ccc(NC(=O)/C=C/c2cc(Br)ccc2OC)cc1,2%,-8%,-14%,1%,-48%[59 µM],24%
COc1ccc(C(=O)/C=C/c2cc(OC)c(O)c(OC)c2)c(F)c1,4%,-6%,-24%,?,8.9µM*,-11%
CCN(CC)c1ccc(C(NC(=O)C(C)C)c2ccc3cccnc3c2O)cc1 (stereo not given),21%,/,/,/,/,/
COc1ccccc1N1CCN(c2ccc(NC(=O)c3ccc(C)cc3)cc2C(=O)O)CC1,-4%,/,-19%,-15%,-5%[59 µM],18%
O=C1CCCN1CN1CCCCC1,9%,8%,?,79µM*,-131%[59 µM],?
Cc1cc(C)n2c(Nc3ccccc3)c(-c3ccc(C)o3)nc2n1,/,/,-33%,/,/,6%
Cc1ccc(NC(=O)CN2CC(C)SC2=NC2CCCCC2)cc1 (stereo not given),0%,-8%,-3%,7%,50µM*,3%
O=C1CNC(=O)/C1=C\N1CCN(C(c2ccccc2)c2ccccc2)CC1,-5%,1%,-18%,-31%,45µM*,78%
Cc1nc2c(nnn2Cc2ccccc2Cl)c(=O)[nH]1,0%,4%[2.29 µM],3%,-5%,0%[0.501 µM],33%
c1cc[n+](CCC[n+]2ccccc2)cc1,-19%,/,?,0%,11µM*,11%
CN(Cc1nccn1C)C(=O)CC1C(=O)NCCN1Cc1ccc(F)cc1Cl (stereo not given),-10%,/,?,-17%,40µM*,25%
CCn1c(N2CCN(CC(=O)c3ccc(OC)cc3)CC2)nc2ccccc21,3%,0%,-17%[57.1 µM],1%,-46%[59 µM],6%
O=C1CCc2cc([S+](=O)([O-])Nc3ccc(N[S+](=O)([O-])c4ccc5c(c4)CCC(=O)N5)cc3)ccc2N1,/,/,-6%,/,/,/
Cc1cc(=O)[nH]c2nnc(SCc3c(F)cccc3Cl)n12,-10%,/,-9%,0%,5%[59 µM],37%
Cc1cccc(N=C/C(C(=O)C(F)(F)F)=C(\O)c2ccco2)c1,14%,11%,-20%,5%,44%[59 µM],25%
Cc1ccc(Nc2n[nH]c(=S)s2)cc1,20%,/,/,/,/,/
Cn1nc(-c2ccccc2F)c2cc(C(=O)N3CCN(c4ccccc4F)CC3)sc21,-8%,/,-19%,/,-6%[59 µM],35%
S=C(Nc1ccccn1)c1ccccn1,50%,/,5µM*,10µM*,?,13µM*
